Assay results from PubChem BioAssay (Tox21).
Records with an inconclusive call do not appear. Activity calls are given as the source filed them. Unless noted, calls follow the shape of the dose curve; as a rule, active = well fitted curve in the direction sought with a large enough effect in the repeat runs; inconclusive = weak or mixed curves; inactive = no such curve, though single readings can be large; an effect the other way counts as inactive or inconclusive.

Tests used:
[1] = qHTS assay to identify small molecule agonists of the peroxisome proliferator-activated receptor delta (PPARd) signaling pathway - cell viability counter screen (AID 743211); also: % is scaled to controls: 0 for no effect and ±100 for the full control effect; nearly all actives have a fitted effect of over 55% in size
Method in brief: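 Following 5 h plating at 37 C and 5% CO2, PPARd UAS-bla HEK293H cells took up test compounds for 17 h. Viability was quantified by luminescence 30 min after CellTiter-Glo addition at room temperature.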

[2] = qHTS assay to identify small molecule antagonists of the peroxisome proliferator-activated receptor delta (PPARd) signaling pathway - cell viability counter screen (AID 743213); also: nearly all actives have a fitted effect of over 50% in size; also: potency is read from the fitted curve at half-maximal effect
Method in brief: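 Luminescence from CellTiter-Glo, added after the bla read and incubated 30 min at room temperature, gives viability of HEK293H PPARd-bla cells exposed to compounds for 17 h at 37 C with 300 nM L165041.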

[3] = target: Bile acid receptor (Homo sapiens) (UniProt Q96RI1); test: qHTS assay to identify small molecule antagonists of the farnesoid-X-receptor (FXR) signaling pathway (AID 743217; active = well fitted inhibition curve with a large enough effect in the signal ratio in the repeat runs, not every such curve was filed as active; the % refers to the signal ratio; also: % is scaled to controls: 0 for no effect and ±100 for the full control effect)
Method in brief: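 In this cell-based antagonist screen, inhibition of CDCA-driven (50 uM final) UAS-beta-lactamase expression in HEK 293T cells was measured by FRET fluorescence following 16 h compound exposure at 37 °C.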

[4] = qHTS assay to identify small molecule agonists of the farnesoid-X-receptor (FXR) signaling pathway - cell viability counter screen (AID 743218); also: % is scaled to controls: 0 for no effect and ±100 for the full control effect; nearly all actives have a fitted effect of over 45% in size
Method in brief: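 After 16 h at 37 C with test compounds, FXR-bla HEK 293T cells were given LiveBLAzer B/G substrate for 2 h at RT and then CellTiter-Glo; luminescence was taken after 30 min.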

[5] = target: Bile acid receptor (Homo sapiens) (UniProt Q96RI1); test: qHTS assay to identify small molecule agonists of the farnesoid-X-receptor (FXR) signaling pathway (AID 743220; active = well fitted activation curve with a large enough effect in the signal ratio in the repeat runs, not every such curve was filed as active; the % refers to the signal ratio; also: % is scaled to controls: 0 for no effect and ±100 for the full control effect)
Method in brief: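 Beta-lactamase reporter under UAS control in GeneBLAzer FXR HEK 293T cells (5000/well) measured with LiveBLAzer FRET substrate after 2 h at room temperature. Compound exposure lasted 16 h at 37C.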

[6] = qHTS assay to identify small molecule agonists of the vitamin D receptor (VDR) signaling pathway - cell viability counter screen (AID 743224); also: nearly all actives have a fitted effect of over 50% in size; also: potency is read from the fitted curve at half-maximal effect
Method in brief: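 Here cell health was gauged by luminescent ATP detection (CellTiter-Glo, 30 min RT) in VDR-bla cells that had been incubated with test compounds for 16 h at 37C and 5% CO2.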

[7] = qHTS assay to identify small molecule antagonists of the vitamin D receptor (VDR) signaling pathway - cell viability counter screen (AID 743225); also: % is scaled to controls: 0 for no effect and ±100 for the full control effect; nearly all actives have a fitted effect of over 50% in size
Method in brief: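 In this counter screen, VDR-bla HEK 293T cells receive test compound plus 3 nM final calcitriol for 16 h at 37C. Room-temperature steps of 2 h with the beta-lactamase substrate, then 30 min with CellTiter-Glo, precede the luminescence read.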

[8] = qHTS assay to identify small molecule agonists of the NFkB signaling pathway - cell viability counter screen (AID 1159515; calls by dose curve; also: nearly all actives have a fitted effect of over 55% in size; also: potency is read from the fitted curve at half-maximal effect)
Method in brief: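 5 hr compound treatment of NFkB-bla ME-180 cells (2,000/well, seeded overnight beforehand), followed by reporter substrate for 1.5 hr. CellTiter-Glo added afterward; luminescence after 30 min RT.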

[9] = qHTS assay to identify small molecule agonists of the endoplasmic reticulum stress response signaling pathway (AID 1159516; active = well fitted activation curve with a large enough effect in the signal ratio in the repeat runs, not every such curve was filed as active; the % refers to the signal ratio; also: % is scaled to controls: 0 for no effect and ±100 for the full control effect)
Method in brief: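 Reporter HeLa cells (ESRE-beta-lactamase) underwent 5 hr compound incubation at 37 C and 5% CO2 in quantitative HTS format. Detection followed 2 hr of FRET substrate loading at room temperature.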

[10] = qHTS assay to identify small molecule antagonists of the retinoid-related orphan receptor gamma (ROR-gamma) signaling pathway - cell viability counter screen (AID 1159520); also: % is scaled to controls: 0 for no effect and ±100 for the full control effect; nearly all actives have a fitted effect of over 50% in size
Method in brief: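 Tet-on ROR gamma CHO cells were given compounds for 2 hr, then doxycycline hyclate at 1 uM final, and incubated 16 hr at 37 C. Viability was measured as ATP content by CellTiter-Glo luminescence.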

[11] = qHTS assay to identify small molecule agonists of the AP-1 signaling pathway - cell viability counter screen (AID 1159525; calls by dose curve; also: nearly all actives have a fitted effect of over 55% in size; also: potency is read from the fitted curve at half-maximal effect)
Method in brief: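 AP-1-bla ME-180 cells in Opti-MEM with 0.5% dialyzed FBS, compound exposure 5 h at 37 C in 15-point titration. Viability read in the same wells as ATP content by CellTiter-Glo luminescence, normalised to tetra-n-octylammonium bromide and DMSO controls.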

[12] = qHTS assay to identify small molecule agonists of the AP-1 signaling pathway (AID 1159526; calls by dose curve; also: % is scaled to controls: 0 for no effect and ±100 for the full control effect)
[13] = target: Retinoic acid receptor RXR-alpha (Homo sapiens) (UniProt P19793); test: qHTS assay to identify small molecule agonists of the RXR signaling pathway (AID 1159527; calls by dose curve; also: % is scaled to controls: 0 for no effect and ±100 for the full control effect; nearly all actives have a fitted effect of over 35% in size)
Method in brief: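 Fluorescence ratio readout (460 vs 530 nm) from GeneBLAzer RXR-alpha HEK 293T cells after 16 hr compound treatment; cells seeded 5 hr beforehand in low-serum, charcoal-stripped medium.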

[14] = target: Peroxisome proliferator-activated receptor delta (Homo sapiens) (UniProt Q03181); test: qHTS assay to identify small molecule antagonists of the peroxisome proliferator-activated receptor delta (PPARd) signaling pathway (AID 743215; active = well fitted inhibition curve with a large enough effect in the signal ratio in the repeat runs, not every such curve was filed as active; the % refers to the signal ratio)
Method in brief: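 With L165041 present at 300 nM final, compounds were incubated 17 h at 37 C on PPARd UAS-bla HEK293H cells. A FRET-based beta-lactamase substrate was then applied for 2 h at room temperature and fluorescence intensity recorded.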

[15] = qHTS assay to identify small molecule antagonists of the farnesoid-X-receptor (FXR) signaling pathway - cell viability counter screen (AID 743221; active = well fitted cell-killing curve with a large enough effect in the repeat runs, not every such curve was filed as active; also: nearly all actives have a fitted effect of over 50% in size; also: potency is read from the fitted curve at half-maximal effect)
Method in brief: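 Compound effects on cell number were measured as CellTiter-Glo luminescence in HEK 293T cells expressing FXR-UAS-bla, after 16 h at 37 C with 50 uM CDCA (final).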

[16] = target: Vitamin D3 receptor (Homo sapiens) (UniProt P11473); test: qHTS assay to identify small molecule agonists of the vitamin D receptor (VDR) signaling pathway (AID 743222; calls by dose curve; also: % is scaled to controls: 0 for no effect and ±100 for the full control effect)
Method in brief: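 VDR-bla cells were seeded, left 4 h, treated with compounds in DMSO for 16 h, incubated 2 h at RT with B/G FRET substrate, and read for fluorescence.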

[17] = target: Vitamin D3 receptor (Homo sapiens) (UniProt P11473); test: qHTS assay to identify small molecule antagonists of the vitamin D receptor (VDR) signaling pathway (AID 743223; active = well fitted inhibition curve with a large enough effect in the signal ratio in the repeat runs, not every such curve was filed as active; the % refers to the signal ratio; also: % is scaled to controls: 0 for no effect and ±100 for the full control effect)
Method in brief: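 Beta-lactamase activity in VDR-bla cells is measured by FRET substrate fluorescence (2 h, room temperature) after cells spend 16 h at 37C with test compound and 3 nM final 1alpha,25-dihydroxyvitamin D3.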

[18] = target: Peroxisome proliferator-activated receptor delta (Homo sapiens) (UniProt Q03181); test: qHTS assay to identify small molecule agonists of the peroxisome proliferator-activated receptor delta (PPARd) signaling pathway (AID 743212; calls by dose curve; also: % is scaled to controls: 0 for no effect and ±100 for the full control effect)
Method in brief: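 Quantitative high-throughput agonist screen in a HEK293H beta-lactamase reporter line under UAS control. Compounds in DMSO, at 37 C. Fluorescence read after 2 h with FRET substrate at room temperature.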

[19] = target: Nuclear receptor ROR-gamma (Homo sapiens) (UniProt P51449); test: qHTS assay to identify small molecule antagonists of the retinoid-related orphan receptor gamma (ROR-gamma) signaling pathway (AID 1159521; also: nearly all actives have a fitted effect of over 50% in size; also: potency is read from the fitted curve at half-maximal effect)
Method in brief: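 Screening format: cell-based luciferase reporter in CHO cells with doxycycline-inducible RORγ. Compound pre-exposure lasts 2 h, doxycycline is 1 uM final, induction runs 16 h at 37 C, and ONE-Glo luminescence is read.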

Peroxisome proliferator-activated receptor delta (Homo sapiens), sequence (Q03181 whole entry, looked up): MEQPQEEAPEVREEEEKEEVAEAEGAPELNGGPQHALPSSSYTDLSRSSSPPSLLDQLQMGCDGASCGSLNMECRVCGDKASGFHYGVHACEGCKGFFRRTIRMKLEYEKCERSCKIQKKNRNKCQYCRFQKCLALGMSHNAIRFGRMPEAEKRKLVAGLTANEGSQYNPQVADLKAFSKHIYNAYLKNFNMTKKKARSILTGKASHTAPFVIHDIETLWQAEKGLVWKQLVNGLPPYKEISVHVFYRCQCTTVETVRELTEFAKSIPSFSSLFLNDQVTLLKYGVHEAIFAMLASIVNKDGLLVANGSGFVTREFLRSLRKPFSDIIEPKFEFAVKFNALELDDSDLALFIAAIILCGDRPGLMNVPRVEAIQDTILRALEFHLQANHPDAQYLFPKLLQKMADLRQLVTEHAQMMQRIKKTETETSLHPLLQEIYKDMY
Retinoic acid receptor RXR-alpha (Homo sapiens), sequence (P19793 whole entry, looked up): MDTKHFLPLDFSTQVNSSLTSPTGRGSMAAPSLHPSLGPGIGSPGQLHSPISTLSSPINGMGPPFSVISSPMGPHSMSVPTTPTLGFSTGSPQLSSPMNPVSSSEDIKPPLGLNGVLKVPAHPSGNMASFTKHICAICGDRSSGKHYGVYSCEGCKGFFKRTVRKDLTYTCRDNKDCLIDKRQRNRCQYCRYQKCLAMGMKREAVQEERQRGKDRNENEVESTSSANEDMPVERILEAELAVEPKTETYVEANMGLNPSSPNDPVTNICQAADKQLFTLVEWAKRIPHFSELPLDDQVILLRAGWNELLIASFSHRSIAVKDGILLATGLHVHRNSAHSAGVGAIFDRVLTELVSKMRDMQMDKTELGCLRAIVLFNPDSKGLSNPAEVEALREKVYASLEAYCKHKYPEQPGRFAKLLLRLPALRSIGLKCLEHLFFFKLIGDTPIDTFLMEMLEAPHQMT
Vitamin D3 receptor (Homo sapiens), sequence (P11473 whole entry, looked up): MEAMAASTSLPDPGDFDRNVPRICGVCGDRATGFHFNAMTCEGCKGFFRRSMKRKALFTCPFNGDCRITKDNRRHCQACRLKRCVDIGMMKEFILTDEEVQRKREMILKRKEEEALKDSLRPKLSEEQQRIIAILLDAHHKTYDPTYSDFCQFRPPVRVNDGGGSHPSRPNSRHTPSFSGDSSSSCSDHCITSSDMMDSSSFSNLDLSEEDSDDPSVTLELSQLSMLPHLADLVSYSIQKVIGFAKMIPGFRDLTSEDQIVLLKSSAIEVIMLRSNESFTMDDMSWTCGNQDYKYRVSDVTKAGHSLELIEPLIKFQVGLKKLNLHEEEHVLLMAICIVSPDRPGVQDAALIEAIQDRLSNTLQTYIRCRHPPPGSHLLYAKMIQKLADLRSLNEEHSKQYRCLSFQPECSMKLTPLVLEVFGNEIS
Bile acid receptor (Homo sapiens), sequence (Q96RI1 whole entry, looked up): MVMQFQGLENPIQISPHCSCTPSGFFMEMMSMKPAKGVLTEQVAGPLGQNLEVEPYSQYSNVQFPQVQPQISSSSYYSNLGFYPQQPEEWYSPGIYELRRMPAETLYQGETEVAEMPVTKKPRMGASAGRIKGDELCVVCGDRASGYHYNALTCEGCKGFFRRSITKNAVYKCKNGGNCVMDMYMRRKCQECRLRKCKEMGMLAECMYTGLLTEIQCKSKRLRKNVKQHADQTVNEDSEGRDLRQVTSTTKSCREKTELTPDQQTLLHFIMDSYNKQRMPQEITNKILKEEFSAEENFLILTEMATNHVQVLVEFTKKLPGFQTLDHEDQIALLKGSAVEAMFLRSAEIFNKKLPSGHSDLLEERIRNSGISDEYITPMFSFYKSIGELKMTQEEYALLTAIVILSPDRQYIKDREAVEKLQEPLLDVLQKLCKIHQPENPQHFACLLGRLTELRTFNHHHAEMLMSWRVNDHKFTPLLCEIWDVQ

Cc1cnc2c(C(=O)O)c(Cl)ccc2c1
inactive: Potency [1] | Potency [2] | Potency [3] | Potency [4] | Potency [5] | Potency [6] | Potency [7] | Potency [8] | Potency [9] | Potency [10] | Potency [11] | Potency [12] | Potency [13]

Clc1c(Cl)c(Cl)c(Cl)c(Cl)c1Cl
inactive: activity change, negative = cytotoxicity [1] 0.119% [at 5.95 µM] | viability change, negative = cytotoxic [2] 0.753% [at 6.26 µM] | ratio activity, negative = inhibition [14] -0.823% [at 6.26 µM] | viability change, negative = cytotoxic [4] 24.1% [at 5.95 µM] | activity change, negative = cytotoxicity [15] 10.7% [at 5.95 µM] | activation [16] -0.148% [at 6.01 µM] | activity change, negative = inhibition [17] 0.227% [at 6.95 µM] | activity change, negative = cytotoxicity [6] 2.99% [at 5.95 µM] | activity, negative = cytotoxic [8] 7.25% [at 6.95 µM] | activation [9] -1.07% [at 6.95 µM] | activity, negative = cytotoxicity [10] 5.16% [at 8.39 µM] | viability change, negative = cytotoxic [11] 5.85% [at 6.97 µM] | activation [12] -2.52% [at 6.97 µM] | activation [13] 5.73% [at 6.98 µM]

O=C(Nc1ccc(F)cc1F)c1cccnc1Oc1cccc(C(F)(F)F)c1
inactive: Potency [1] | Potency [18] | Potency [2] | Potency [14] | Potency [4] | Potency [15] | Potency [16] | Potency [17] | Potency [6] | Potency [8] | Potency [9] | Potency [10] | Potency [19] | Potency [11] | Potency [13]

Nc1nc(N)nc(Cl)n1
inactive: Potency [1] | Potency [2] | Potency [4] | Potency [15] | Potency [6] | Potency [8] | Potency [9] | Potency [10] | Potency [19] | Potency [12] | Potency [13]

ClC1=C(Cl)[C@]2(Cl)[C@@H]3[C@H]4C[C@H]([C@@H]5O[C@H]45)[C@@H]3[C@@]1(Cl)C2(Cl)Cl
active: Potency [6] 43.6 µM | Potency [19] 27.3 µM
inactive: Potency [4] | Potency [15] | Potency [17] | Potency [8] | Potency [9] | Potency [10] | Potency [11]

ClCBr
inactive: Potency [18] | Potency [2] | Potency [14] | Potency [3] | Potency [4] | Potency [5] | Potency [15] | Potency [16] | Potency [6] | Potency [7] | Potency [8] | Potency [9] | Potency [10] | Potency [11] | Potency [12] | Potency [13]

CN(C)CCc1c[nH]c2ccccc12
inactive: Potency [2] | Potency [4] | Potency [15] | Potency [17] | Potency [6] | Potency [7] | Potency [8] | Potency [9] | Potency [10] | Potency [19] | Potency [11]

CN=C=O
inactive: Potency [1] | Potency [18] | Potency [2] | Potency [14] | Potency [4] | Potency [6] | Potency [7] | Potency [8] | Potency [9] | Potency [10] | Potency [19] | Potency [11] | Potency [12]

Nc1ccccc1-c1ccccc1
inactive: Potency [2] | Potency [14] | Potency [16] | Potency [7] | Potency [8] | Potency [9] | Potency [10] | Potency [19] | Potency [11] | Potency [12]

O=[N+]([O-])c1ccc(CCl)cc1
inactive: Potency [18] | Potency [2] | Potency [14] | Potency [15] | Potency [16] | Potency [17] | Potency [6] | Potency [7] | Potency [8] | Potency [9] | Potency [10] | Potency [19] | Potency [11] | Potency [12]

CCCCC(CC)COC(=O)OOC(C)(C)C (centres undefined)
inactive: Potency [2] | Potency [14] | Potency [15] | Potency [16] | Potency [6] | Potency [7] | Potency [8] | Potency [9] | Potency [10] | Potency [19] | Potency [12] | Potency [13]

COC(=O)c1ccccc1S(=O)(=O)NC(=O)Nc1nc(C)nc(OC)n1
inactive: Potency [1] | Potency [18] | Potency [2] | Potency [14] | Potency [3] | Potency [4] | Potency [5] | Potency [15] | Potency [16] | Potency [6] | Potency [7] | Potency [8] | Potency [9] | Potency [10] | Potency [11] | Potency [12] | Potency [13]

C[C@]12Cc3cn[nH]c3C[C@@H]1CC[C@@H]1[C@@H]2CC[C@@]2(C)[C@H]1CC[C@]2(C)O
inactive: Potency [5] | Potency [16] | Potency [7] | Potency [9] | Potency [10]
active: Potency [2] 29.8 µM | Potency [15] 33.5 µM | Potency [6] 29.8 µM | Potency [8] 23.9 µM | Potency [19] 13.3 µM | Potency [11] 23.9 µM

CCCCON=O
inactive: Potency [1] | Potency [2] | Potency [14] | Potency [4] | Potency [15] | Potency [16] | Potency [17] | Potency [6] | Potency [8] | Potency [9] | Potency [10] | Potency [11] | Potency [12] | Potency [13]

N#CCCl
inactive: Potency [2] | Potency [3] | Potency [4] | Potency [15] | Potency [16] | Potency [17] | Potency [6] | Potency [7] | Potency [8] | Potency [9] | Potency [10] | Potency [11] | Potency [12]

Cc1c([N+](=O)[O-])cc2c(c1[N+](=O)[O-])C(C)(C)CC2(C)C
inactive: Potency [18] | Potency [2] | Potency [14] | Potency [4] | Potency [5] | Potency [15] | Potency [17] | Potency [7] | Potency [8] | Potency [9] | Potency [10] | Potency [11]

Oc1cc(Cl)cc(Cl)c1
inactive: Potency [1] | Potency [18] | Potency [2] | Potency [4] | Potency [15] | Potency [16] | Potency [17] | Potency [6] | Potency [8] | Potency [9] | Potency [10] | Potency [19] | Potency [12] | Potency [13]
